Screening results as filed in PubChem BioAssay.
Rows were chosen to be rich in hits. Some 6.7% of all compounds tested hit in one or more screens of this group.
MCF10A rerep: induces DNA re-replication in MCF 10a normal breast cells; 350,000 compounds, 2.9% hits; AID 624296; Potency, µM (doses to about 46.1 µM), for the others: at the highest dose activity, positive = re-replication, usual class: activators; MCF 10A DNA re-replication, Hoechst nuclear intensity, 48 h; also: % of control where 0% means no effect; nearly all actives have a fitted effect of over 50% in size
KB-V1 cytotox: KB-V1 MDR subline cytotoxicity; KB-V1 MDR cells viability, CellTiter-Glo, 72 h; Potency, µM (top dose mostly 46.1 µM), usual class: cytotoxic; 400,000 compounds, 3.4% hits; AID 1347076; also: % is scaled to controls: 0 for no effect and ±100 for the full control effect; nearly all actives have a fitted effect of over 60% in size
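Potencies derive from concentration-effect curves fitted to normalized luminescence (CellTiter-Glo) of KB-V1 cells treated for 72 h at 37 degrees C in phenol-red-free DMEM containing 10% FBS.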
SW480 rerep: DNA re-replication induction in SW480 cells. SW480 DNA re-replication, Hoechst DNA content imaging, 48 h. Potency, µM (titrated, usually from 46.1 µM), for the others: at the top dose re-replication activation, usual class: activators. 340,000 compounds, 1.8% hits. AID 624297; also: % of control where 0% means no effect; nearly all actives have a fitted effect of over 55% in size
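250 cells/well; 23 nL cpd via pin tool; 48 hr, 37 C, 5% CO2; Hoechst 40 min; imager read of total nuclear intensity, ex 405/em 500-530 nm.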
PINK1 expr mod: PINK1 expression modulation; PINK1 immunofluorescence, high-content cytometry, 24 h; Potency, µM (series often up to 76.6 µM), for the others: top-dose activation (PINK1 increase), actives largely listed as activators; 410,000 compounds, 0.2% hits; active = well fitted activation curve with a large enough effect; inconclusive = small, poorly fitted or top-dose-only effect; cell line not stated here; also: % of control where 0% means no effect; nearly all actives have a fitted effect of over 65% in size
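PINK1 protein level read as immunofluorescence by microplate cytometer in a fixed, stained stable cell line after 24 h exposure to five compound concentrations, with CCCP as control.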
KB-3-1 cytotox: kills parental KB-3-1 adenocarcinoma cells | KB-3-1 viability, CellTiter-Glo ATP luminescence, 72 h | Potency, µM (top dose mostly 46.1 µM), actives largely listed as cytotoxic | 400,000 compounds, 1.4% hits | AID 1347075; also: % is scaled to controls: 0 for no effect and ±100 for the full control effect; nearly all actives have a fitted effect of over 60% in size
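Multi-concentration cytotoxicity screen in KB-3-1 cells grown in DMEM lacking phenol red with 10% FBS. After 72 h at 37 °C with compound, ATP-dependent luminescence was recorded.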
* hit, by the source's call; i = inactive; ? = inconclusive; . = no result shown; [ ] = remark or other dose. Unless noted, calls follow the shape of the dose curve; as a rule, active = well fitted curve in the direction sought with a large enough effect; inconclusive = small, poorly fitted or top-dose-only effect, or another doubt; inactive = no such curve, though single readings can be large; an effect the other way counts as inactive or inconclusive. Potency is read from the fitted curve at half-maximal effect.

SMILES	MCF10A rerep	KB-V1 cytotox	SW480 rerep	PINK1 expr mod	KB-3-1 cytotox
O=C(Oc1ccc2c(c1)OCO2)c1ccc(Br)c(S(=O)(=O)N2CCOCC2)c1	6%	i	-4%	11µM*	i
CCCCN(C)Cc1c(O)ccc2c(-c3ccccc3)cc(=O)oc12	-2%	10µM*	-17%	0%	?
Cc1cccc(C2CC(=O)Nc3cc4c(cc32)OCO4)c1 (configuration not stated)	.	i	.	4%	?
CCOC(=O)c1c(NC(=O)COc2ccccc2Br)sc2c1CCCCC2	.	i	.	2%	i
CN1CCN(CCCNC(=O)c2ccc(/C=C3\Sc4ccccc4N(Cc4ccc(F)cc4)C3=O)cc2)CC1	18µM*	i	?	-2%	i
Cc1cccc(N(CC(N)=O)C2SC(=O)N(Cc3cccc(C(=O)O)c3)C2=O)c1 (configuration not stated)	.	i	.	2%	i
Cc1ccc(NC(=O)/C=C/c2ccccc2)c(Br)c1	.	i	.	16%	i
CC1C(=O)N(c2ccc(S(=O)(=O)N(C)C)cc2)C1(/C=C/c1ccccc1)C(=O)NC1CCCC1 (configuration not stated)	15%	?	5%	2%	i
O=C(NC(c1ccco1)c1cc(Cl)c2cccnc2c1O)c1ccsc1 (configuration not stated)	.	i	.	.	?
CCCCNc1c(-c2cccc(-c3cc(C(C)=O)cs3)c2)nc2ccc(C)cn12	?	21µM*	?	1%	?
CNC1C(O)C(OC2C(N)CC(N)C(OC3OC(CN)=CCC3N)C2O)OCC1(C)O (configuration not stated)	-3%	.	1%	.	.
COCCNc1oc(/C=C/c2cccs2)nc1S(=O)(=O)c1ccccc1	.	?	.	1%	i
Cc1ccc(NC(=O)c2ccc(Cl)c(NC(=O)c3cccs3)c2)cc1	-16%	i	29%	0%	i
COc1ccc(-c2cc(C(F)(F)F)n3nc(C(=O)NCCN4CCOCC4)cc3n2)cc1	-7%	i	-5%	2%	i
O=C(Nc1ccccc1)C1Cc2c(-c3cccc(F)c3)ccnc2O1 (configuration not stated)	.	i	.	3%	i
CCc1ccccc1NC(=O)CCS(=O)(=O)c1cccc2nonc12	.	i	.	5%	i
CCCCNC(=O)C1CCN(c2nc(OC)nc(OC)n2)CC1	5%	21µM*	-1%	-3%	i
C/C(=N/NC(=O)CN(c1ccccc1)S(=O)(=O)c1ccccc1)c1ccccc1O	-1%	i	16µM*	1%	?
Cc1cc(C)c(NC(=O)CSc2nnc(CN3CCOCC3)n2C)c(C)c1	-3%	i	29µM*	-1%	i
COc1ccc(NC(=O)c2ccc3c(c2)c(C)c(C)n3Cc2ccc(F)cc2)cc1	.	8.2µM*	.	4%	12µM*
CCOc1ccc(-c2nc(N)ncc2-c2ccc(Cl)cc2)c(O)c1	?	i	-30%	3%	i
COc1ccc(-c2nc(SCC(=O)NCc3ccco3)c(-c3ccccc3)[nH]2)cc1OC	21µM*	i	1%	-1%	i
Cc1ccc2cccc(NC(=O)C(C)(C)Oc3ccc(Br)cc3)c2n1	.	i	.	7%	i
Cc1noc(C)c1COc1ccccc1C(=O)NC1CCC(C)CC1 (configuration not stated)	3%	i	?	-1%	i
CCN(Cc1ccccc1)C(=O)Cn1c(=O)n(-c2ccc(Cl)cc2)c(=O)c2c(C)c(C(=O)N(C)C)sc21	.	.	.	2%	.
C=CCSC1=NC(=O)/C(=C/c2cccs2)S1	18µM*	i	3%	0%	i
c1ccc(-c2nc3cc4ccccc4cc3[nH]2)nc1	9%	?	-1%	2%	?
COc1cccc(Cn2c(-c3nonc3N)nc3ccccc32)c1	2.6µM*	12µM*	4.6µM*	4%	2.9µM*
O=C(N1CCOCC1)N1CCCC(c2nc(-c3cccs3)no2)C1 (configuration not stated)	2%	15µM*	-3%	3%[38.3 µM]	i
CCOC(=O)c1cnc(-n2nc(C)cc2C)nc1Nc1ccc(C)cc1	6%	1µM*	-7%	6%	i
